Screening results from PubChem BioAssay.
Compounds with a hit are over-represented: about 21% of the library has one in this group of screens.
Shiga toxin inh: Shiga toxin inhibition; AID 2315; inhibition, % at 38.7 µM; 9.2% of 290,000 active; Vero cells, Shiga toxin protein synthesis inhibition reporter; in the data active means inhibition mostly above about 28%, no sharp cut-off; inactive means mostly below about 43%
Pf growth 48h: P. falciparum growth inhibition at 48 hours (one generation); 5.9% of 310,000 active; P. falciparum luciferase growth in erythrocytes, 48 h; Potency, µM (top dose mostly 28.7 µM), most hits filed as inhibitors; AID 504832
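Firefly luciferase activity from engineered P. falciparum reports growth; inhibitors lower the luminescent signal. Cultures contained 2% hematocrit erythrocytes at 0.1% final parasitemia.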
NS1 inh: inhibitors of influenza NS1 protein function; Potency, µM (titrated, usually from 46.1 µM); 0.4% of 270,000 active; calls by dose curve; further: actives are rising curves; nearly all actives have a fitted effect of over 50% in size
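Recovery from NS1-induced slow growth read by OD600 in budding yeast switched to galactose assay medium (pH 6.0, -URA) at 1:100 dilution. Compound 23 nl per well; the matching strain lacking NS1 serves as control.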
SARS PLpro yeast: SARS-CoV PLP inhibition in yeast; AID 485353; 0.19% of 330,000 active; Potency, µM (titrated, usually from 32.9 µM), usual class: activators; S. cerevisiae expressing SARS-CoV PLpro, growth rescue; calls by dose curve; further: nearly all actives have a fitted effect of over 55% in size
CHX counter: counter-screen for Shiga toxin inhibitors: cycloheximide protein synthesis inhibition | cell reporter, cycloheximide protein synthesis inhibition counterscreen | max response, % | 12% of 300,000 active; in the data active means max response mostly above about 13%, no sharp cut-off; inactive means mostly below about 14%; further: read at 38.3 µM for the half of the compounds with a filed dose
Pf growth 96h: P. falciparum growth inhibition at 96 hour, primary screen for plastid delayed-death inhibitors; AID 504834; 6.9% of 320,000 active; Potency, µM (doses to about 28.7 µM), usual class: inhibitors; P. falciparum luciferase reporter growth, 96 h
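P. falciparum expressing integrated firefly luciferase, in erythrocytes at 2% hematocrit, 0.05% parasitemia, incubated with compounds 96 h at 37 C, 5% CO2. Growth inhibition read as loss of luminescence; two-generation exposure targets delayed-death apicoplast inhibitors.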
Large screens that a line does not name were inactive. Unless noted, the call rests on the fitted dose curve; in most records, active means well fitted inhibition curve with a large enough effect; inconclusive means small, poorly fitted or top-dose-only effect, or another doubt; inactive means no such curve, though single readings can be large or run the other way.

Cc1nn(-c2ccc(F)cc2)c(C)c1NS(=O)(=O)c1ccc(Cl)cc1	Pf growth 48h inconclusive, Pf growth 96h inconclusive
CCOC(=O)c1c(NC(=O)CSc2nnnn2C)sc(C)c1-c1ccc(C)cc1	Pf growth 48h 8.3µM, CHX counter 16, Pf growth 96h 2.3µM
Cc1cccc(CSc2cccc3cccnc23)c1	Shiga toxin inh 152.4, CHX counter 60.5, Pf growth 96h 4.65µM
O=C(NC1CCCCC1)C(c1ccc(Cl)cc1)N1CCC2(CC1)OCCO2 (stereo not given)	Pf growth 48h inconclusive
O=C(c1cc(-c2ccccn2)nc2ccccc12)N1CCN(c2ncccn2)CC1	none
O=C(NCc1ccco1)c1ccc(-c2cccc(Cl)c2)o1	Shiga toxin inh 71, CHX counter 52
CC(C(c1cccs1)c1c(N)n(C)c(=O)n(C)c1=O)[N+](=O)[O-] (stereo not given)	Pf growth 48h inconclusive, Pf growth 96h inconclusive
CCC(C)NC(=O)c1ccc2nc(Cc3ccc(OC)cc3)oc2c1 (stereo not given)	Pf growth 48h inconclusive
Cc1cc(=O)[nH]c(N/N=C/c2ccc(N(C)C)cc2)n1	Shiga toxin inh 50, CHX counter 24, Pf growth 96h inconclusive
Cc1cc(C(=O)N/N=C/c2cccs2)n[nH]1	Shiga toxin inh 54, CHX counter 29 (no result: NS1 inh)
CCCCN1Cc2cc(C(=O)c3cc(OC)ccc3O)cnc2NC1=O	Pf growth 48h inconclusive, Pf growth 96h 9.3µM
O=C(Nc1ccc(N2CCOCC2)c(Cl)c1)c1ccc2c(c1)OCCO2	Pf growth 48h inconclusive
O=c1c2ccccc2oc2ccc(Oc3ccccc3)cc12	Shiga toxin inh 42, CHX counter 41
O=C(N/N=C/c1cccc2ccccc12)c1cccs1	Shiga toxin inh 87.3, CHX counter 72.7
O=C(CCC1CCCN(C(=O)Cn2cnnn2)C1)NCc1ccc(F)c(F)c1 (stereo not given)	none
Cc1cccc(-n2nnc(C(=O)NCc3ccccc3)c2N)c1	CHX counter 12
COc1ccc(S(=O)(=O)N2CCCc3ccccc32)cc1[N+](=O)[O-]	none
O=C(OC1CCCCC1)c1ccc(NC(=O)c2ccco2)cc1	Shiga toxin inh 61, Pf growth 48h inconclusive, CHX counter 36, Pf growth 96h 2.9µM
CN(C)S(=O)(=O)c1cccc(COC(=O)c2cccnc2Cl)c1	none
COc1c2occc2c(OC)c2c(=O)cc(C(F)(F)C(F)(F)F)oc12	none
Cc1ccc(C(=O)N/N=C\c2cccs2)cn1	Shiga toxin inh 82, CHX counter 25 (no result: NS1 inh)
CCn1c(=O)n(CC)c2cc(N3CCCC3)c(NC(=O)c3ccccc3F)cc21	Pf growth 48h inconclusive, Pf growth 96h 1.3µM
Nc1nc(Nc2ccccc2Br)nc(C(F)(F)F)n1	Pf growth 96h 10µM
COc1c(S(=O)(=O)N2CCN(C)CC2)ccc(Cl)c1Cl	Pf growth 48h inconclusive
C/C(=N\NC(=O)c1ccc(CN2CCOCC2)cc1)c1ccc(NC(=O)c2ccccc2)cc1	Shiga toxin inh 63.2, CHX counter 40.8 (no result: NS1 inh)
CCOC(=O)N1CCN(C(=O)Cc2ccc(-n3c(=O)[nH]c4ccccc4c3=O)cc2)CC1	Pf growth 96h 9.3µM
Cc1ccccc1N1CCN(S(=O)(=O)c2nnc(NC(=O)c3ccco3)s2)CC1	Pf growth 96h inconclusive
COc1ccc(Br)cc1/C=C/C(=O)Nc1ccc2ccccc2c1	CHX counter 33
COc1ccc(CC(=O)Nc2nnc(C(C)C)s2)cc1	CHX counter 19
COc1ccc(Cl)cc1NC(=O)CN(C)CC(=O)NC(C)c1ccccc1 (stereo not given)	Pf growth 48h 10.4µM
COc1ccc(S(=O)(=O)N2CCCCCC2)cc1C(=O)Nc1cc(C)ccn1	Pf growth 48h 9.3µM, Pf growth 96h 10µM (no result: Shiga toxin inh, NS1 inh, CHX counter)
CC(C)N(C(=O)COC(=O)[C@@H]1CC(O)CN1S(=O)(=O)c1ccc(C(C)(C)C)cc1)C(C)C (stereo not given in full)	Pf growth 48h 4.15µM, Pf growth 96h 6.57µM (no result: NS1 inh)
O=C(NCC1CCCN1S(=O)(=O)c1cccs1)c1ccc([N+](=O)[O-])cc1 (stereo not given)	Pf growth 48h inconclusive, Pf growth 96h inconclusive (no result: Shiga toxin inh, NS1 inh, CHX counter)
COc1cc(OC)cc(C(=O)Nc2nc3ccccc3[nH]2)c1	Shiga toxin inh 129, Pf growth 48h inconclusive, CHX counter 59 (no result: Pf growth 96h)
Cc1ccc2[nH]c(C(=O)N3CCC(C(N)=O)CC3)cc2c1	none (no result: Shiga toxin inh)
COc1ccc(N2CC(NS(=O)(=O)c3cccs3)CC2=O)cc1 (stereo not given)	none (no result: Shiga toxin inh, NS1 inh, CHX counter)
Cc1cc(C)n(-c2ccc(C(=O)Nc3ccccn3)cc2)n1	Shiga toxin inh 65, CHX counter 38
COc1ccc(C2=NNC(=Nc3cc(S(=O)(=O)N(C)C)ccc3C)SC2)c(OC)c1	Pf growth 48h 1.7µM
O=C(CNC(=O)c1sc2ccccc2c1Cl)NCc1ccccc1	SARS PLpro yeast inconclusive
O=C(O)CCN1C(=S)CSC1=S	none (no result: Shiga toxin inh, Pf growth 48h, SARS PLpro yeast, CHX counter, Pf growth 96h)
CCOC(=O)C1CCCN(C(=O)c2cccc(S(=O)(=O)N(C)c3ccc(OC)cc3)c2)C1 (stereo not given)	Pf growth 48h inconclusive (no result: Shiga toxin inh, NS1 inh, CHX counter)
Cc1ccc(NC(=S)c2nc3ccccc3[nH]2)cc1	Shiga toxin inh 66.2, CHX counter 71.8
CC(C)CN1CC(COCc2ccccc2)Oc2ccccc2S1(=O)=O (stereo not given)	none (no result: Shiga toxin inh, Pf growth 48h, NS1 inh, CHX counter, Pf growth 96h)
c1ccc2c(c1)ncc1cccn12	none (no result: Pf growth 48h)
Cc1ccc(OCC(=O)NC2CCCC2)c(C)c1	CHX counter 36, Pf growth 96h 0.93µM
C/C(=N\NC(=O)c1cc(-c2ccncc2)nc2ccccc12)c1ccc(OC(F)F)cc1	Pf growth 96h 3.3µM (no result: NS1 inh)
O=C(O)c1nc(-c2ccccc2)n(-c2cccc(C(F)(F)F)c2)n1	Pf growth 96h inconclusive (no result: NS1 inh)
Cc1nc(NC(=O)c2cc(-n3cnnc3)ccc2Cl)ccc1Br	none
Cc1ccc(N2C(=O)CC(N3CCN(C)CC3)C2=O)cc1 (stereo not given)	none
CN(C)CCCN1c2ccccc2Sc2ccc(C(F)(F)F)cc21	Pf growth 48h inconclusive, Pf growth 96h 15µM
O=C(NC(NC(=S)Nc1ccccc1C(=O)O)C(Cl)(Cl)Cl)c1ccco1 (stereo not given)	Shiga toxin inh 45, CHX counter 31
CC(=O)Nc1ccc(/C(C)=N/NC(=O)c2ccc(CN3CCOCC3)cc2)cc1	Pf growth 48h inconclusive (no result: NS1 inh)
O=C1CN(C(=O)COC(=O)/C=C/c2ccc(S(=O)(=O)N3CCOCC3)cc2)c2ccccc2N1	none
CCCc1cc(=O)[nH]c(SCC(=O)Nc2ccc([N+](=O)[O-])cc2C#N)n1	Pf growth 48h inconclusive
COc1ccc(CN([C@H](CO)CC(C)C)S(=O)(=O)N(Cc2ccccc2)[C@H](CO)CC(C)C)cc1	none (no result: Shiga toxin inh, Pf growth 48h, NS1 inh, CHX counter, Pf growth 96h)
COCCCn1c(-c2ccc(Cl)cc2)n[nH]c1=S	Pf growth 96h inconclusive (no result: Pf growth 48h)
